The results in this text go back to PubChem BioAssay AID2314 (National Center for Advancing Translational Sciences (NCATS), 2010).

The whole screen tested about 300,000 compounds, of which about 37,000 (12%) were called active. No stated cut-off is given here; in the data, active means max response mostly above about 13% (no sharp cut-off); inactive means mostly below about 14%. Many of the other results were omitted from the sample, so actives are more common in it than they were.

The experiment is described as follows: Cycloheximide Counterscreen for Small Molecule Inhibitors of Shiga Toxin. Further: read at 38.3 µM for the half of the compounds with a filed dose; 0% is about no effect. Conditions: cell reporter, cycloheximide protein synthesis inhibition counterscreen; stronger effect = higher value. (In general: The purpose of a counterscreen is to sort out artefacts and off-target activity.)
Regarding `O=C(CC1C(=O)NCCN1Cc1ccc(-c2ccccc2)cc1)NCC1CCOCC1` (stereo not given), the max response was -0.46% (inactive).

On to `CCOC(=O)C1(Cc2ccccc2C)CCCN(C(=O)c2ccc(COC)o2)C1` (stereo not given), for which the max response was 35.6% (active).

For the compound `COc1ccc(-c2nn(CCC#N)cc2C(=O)Nc2ccc(C(C)=O)cc2)cc1`, the max response is 18.3% (active).

On to `CCOc1ccc(OCC)c(NC(=O)CCS(=O)(=O)c2ccc(C)cc2)c1`, for which the max response was -3.4% (inactive).

Turning to `CCOC(=O)c1c(NC(=O)c2ccc(S(=O)(=O)N(C)CC3CCCO3)cc2)sc2c1CC(C)(C)NC2(C)C` (stereo not given), the max response is -4.44% (inactive).

Take `Cc1ncc(CC(=O)n2cc(C(=O)c3cc(Cl)ccc3O)cn2)s1`: the max response is 11.2% (inactive).

On to `O=C(C1CCN(S(=O)(=O)c2ccc(Br)s2)CC1)N1CCN(c2ccccc2)CC1`, for which the max response was -2.23% (inactive).

On to `Cc1cc(NC(=O)CN2CCCCC2C)nc2c1c(=O)oc1ccccc12` (stereo not given), for which the max response is 0.268% (inactive).

For the compound `CCOC(=O)C1=C(CSc2nnnn2C)N(C)C(=O)NC1c1ccccc1` (stereo not given), the max response is -4.86% (inactive).

`CCOC(=O)C(CC)/C(C)=N\NC(=O)c1cccc(C)c1` (stereo not given): the max response is 27.9% (active).

As to `COc1cc(NC(=S)NCCSc2ccc(C)cc2)cc(OC)c1`, the max response is 2.45% (inactive).

Consider `C=CCN1C=C2C(=O)C(C)(OC(=O)CCc3ccccc3)C(=O)C=C2C=C1c1ccc(C#N)cc1` (stereo not given), for which the max response was -1.82% (inactive).

As for `CCOc1cc(NC(=S)NCc2ccco2)c(OCC)cc1NC(=O)c1ccco1`, the max response was 6.2% (inactive).

On to `CONC(=O)c1cc(OCC(F)(F)F)ccc1OCC(F)(F)F`, for which the max response is -3.39% (inactive).

Turning to `O=C1C(=O)N(CCN2CCOCC2)C(c2cccc(Cl)c2)/C1=C(/O)c1ccc2c(c1)OCO2` (stereo not given), the max response is 1.71% (inactive).

Take `CC1CN(C(=S)Nc2cccc(F)c2)CC(C)O1` (stereo not given): the max response is -2.61% (inactive).

Turning to `CC(=O)Nc1ccc(S(=O)(=O)NC2Cc3ccccc3C2)cc1`, the max response was -1.22% (inactive).

On to `O=S(=O)(c1ccc(Br)c2ccccc12)N1CCOCC1`, for which the max response is -2.9% (inactive).

For the compound `CN(C)C(=O)c1ccc(NC(=O)c2ccccc2-c2ccccc2)cc1`, the max response was -3.02% (inactive).

For `COc1ccc(-c2nc(CCNC(=O)c3ccc(Br)o3)cs2)cc1`, the max response was 13.1% (inactive).

Regarding `CC(=O)Nc1ccc(NC(=O)c2ccc3c(c2)C(=O)N(c2ccccc2C)C3=O)cc1`, the max response is -2.35% (inactive).

`O=C(Nc1ccc(S(=O)(=O)Nc2ncccn2)cc1)C12CC3CC(CC(C3)C1)C2`: the max response was 1.99% (inactive).

For the compound `Cn1c2ccccc2c(=O)c2c(=O)n(Cc3ccco3)c(COc3ccccc3)nc21`, the max response is -1.78% (inactive).

For `C=C1/C(=C\C=C2\CCCC3(C)C2CCC3C(C)/C=C/C(O)C2CC2)CC(O)CC1O` (stereo not given), the max response was -6.77% (inactive).

Turning to `COc1ccc(NC(=O)CSc2nc3ccccc3c(=O)n2C)cc1`, the max response is -4.03% (inactive).

`CC(=O)Nc1ccc(S(=O)(=O)Nc2nc(-c3ccc(C(C)(C)C)cc3)cs2)cc1`: the max response is -0.918% (inactive).

With `CCn1cc(C(=O)NCCC(=O)NCCO)c(=O)c2cc3c(cc21)OCO3`, the max response was -3.2% (inactive).

With `CCC(O)C1CCN(Cc2cn(-c3ccc(OC)cc3)nc2-c2cccc(F)c2)CC1` (stereo not given), the max response was 10.6% (active).

As for `COC(=O)CSc1ncnc2c1cnn2-c1ccc(C)cc1C`, the max response is -8.2% (inactive).

With `C=CCSc1nnc(NC(=O)c2ccc(NC(C)=O)cc2)s1`, the max response is 14.5% (active).

With `COc1ccc(N=Nc2c(-c3ccc(OC)cc3)[nH]oc2=O)cc1`, the max response was -1.85% (inactive).

Turning to `CC1CCN(c2c(NCc3ccc(C(=O)NCc4ccccc4)cc3)c(=O)c2=O)CC1`, the max response was 3.3% (inactive).

As for `Cc1ccc(OCC(=O)Nc2ccc(-c3nnc(-c4ccco4)o3)cc2)cc1`, the max response was 28.8% (active).

For the compound `O=C(NCCc1ccccc1)c1ccc(OCCOc2ccccc2)cc1`, the max response is 0.57% (inactive).

For the compound `CC1CCN(C2=NC(=O)/C(=C/c3cn[nH]c3-c3ccccc3)S2)CC1`, the max response is 20.1% (inactive).

For `Cc1ccc(S(=O)(=O)/N=C(/Nc2ccccn2)c2ccc(Cl)cc2)cc1`, the max response was 18.6% (active).

In the case of `O=C(NCCCN1CCOCC1)c1ccc2c(c1)N(Cc1cccc(F)c1)C(=O)c1ccccc1S2`, the max response is -7.81% (inactive).

For the compound `Cc1ccc2nc(Nc3ccccc3O)nc(-c3ccccc3)c2c1`, the max response was 0.615% (inactive).

On to `Cc1sc2ncnc(Sc3nc4ccccc4s3)c2c1C`, for which the max response is -3.1% (inactive).

Take `CCCN1C(=O)C(Cc2nc3ccccc3c(=O)n2-c2ccccc2)c2cc(C)ccc21` (stereo not given): the max response is -6.23% (inactive).

On to `O=C(COC(=O)c1ccncc1)c1ccccc1`, for which the max response is 18.7% (active).

Turning to `Cc1cccc(C)c1OCC(=O)NC(Cc1c[nH]c2ccccc12)C(=O)O` (stereo not given), the max response is -0.482% (inactive).

Regarding `CC(=O)NCC(=O)N1CCC(n2nccc2NC(=O)CCCc2ccccc2)CC1`, the max response was 26.3% (active).

For `O=C1CSC(c2ccccc2)N1c1nc(-c2ccc(Cl)cc2Cl)cs1` (stereo not given), the max response was -1.24% (inactive).

As to `CC(=O)N1CCN(CC(C)(C)NS(=O)(=O)c2ccc(C)cc2)CC1`, the max response was -1.04% (inactive).

`CCCC(=O)N1CCN(c2nnc(-c3ccc(C)cc3)c3ccccc23)CC1`: the max response is -7.1% (inactive).

Take `O=C(CN(C(=O)c1csnn1)c1cccc(Cl)c1)NC1CCCC1`: the max response is 4.33% (inactive).

Regarding `O=C(Nc1ccncc1)c1ccc(Cl)c([N+](=O)[O-])c1`, the max response was -2.17% (inactive).

Regarding `COc1ccc(-c2nn(-c3ccccc3)cc2C(=O)Nc2nccs2)cc1OC`, the max response is -1.49% (inactive).

On to `CCC(=O)Nc1ccc(S(=O)(=O)Nc2c(NC)c3ccccc3oc2=O)cc1`, for which the max response is 11% (inactive).

For the compound `CC(O)c1cccc(NC(=O)Cc2cccc3ccccc23)c1` (stereo not given), the max response is -1.49% (inactive).

`Oc1ccc(N=Cc2sc3ccccc3c2Cl)cc1`: the max response was 25.7% (active).

With `C[C@@]12C(=O)N(c3cccc(Br)c3)C(=O)N1[C@H](c1ccc(Cl)cc1)[C@@H]1C(=O)N(C3CCCCC3)C(=O)[C@@H]12`, the max response was -2.82% (inactive).

On to `COc1ccc(C2=NS(=O)(=O)N(C)C(C(=O)NC(C)c3ccccc3)=C2)cc1` (stereo not given), for which the max response was -2.97% (inactive).

On to `COc1ccc(Nc2nc(N)nc(CSC(=S)N3CCC(C)CC3)n2)cc1`, for which the max response was 47.2% (active).

In the case of `COc1cc2c(cc1OC)CN(CC(=O)Nc1ccc(F)cc1)CC2`, the max response was -3.51% (inactive).

In the case of `O=C(Nc1cccc(Cl)c1N1CCOCC1)c1cccnc1`, the max response is 6.59% (inactive).

For `O=C(/C=C/Sc1ncn[nH]1)c1ccc(Cl)cc1`, the max response is 35.4% (active).

On to `COc1ccc(CCNC(=O)C(=O)NCC2OCCN2S(=O)(=O)c2ccc(OC)c(C)c2)cc1` (stereo not given), for which the max response was 0.773% (inactive).

For the compound `O=C(c1cc2ccccc2o1)N1CCN(c2cccc(C(F)(F)F)c2)CC1`, the max response is -3.72% (inactive).
